From PubChem BioAssay (Tox21)
Where “and” joins values, the source holds several entries; their conditions need not be identical. Equal entries are not always repeated. Where a structure was tested more than once in an assay, its records may differ in their call. Calls of active or inactive are those of the source. A call without a number means that no potency is given here. Unless noted, calls follow the shape of the dose curve; as a rule, active = well fitted curve in the direction sought with a large enough effect in the repeat runs; inconclusive = weak or mixed curves; inactive = no such curve, though single readings can be large; an effect the other way counts as inactive or inconclusive.

Assays:
[1] = qHTS assay to identify small molecule antagonists of the glucocorticoid receptor (GR) signaling pathway - cell viability counter screen (AID 720693); also: nearly all actives have a fitted effect of over 55% in size; also: potency is read from the fitted curve at half-maximal effect
[2] = qHTS assay for identifying genotoxic compounds that show differential cytotoxicity against isogenic chicken DT40 cell lines with known DNA damage response pathways - wild type cell line (AID 743012); also: nearly all actives have a fitted effect of over 60% in size; also: potency is read from the fitted curve at half-maximal effect
Outline: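 Viability by ATP luminescence (CellTiter-Glo, 30 min RT) after 40 h compound treatment at 37 C/5% CO2, using 300 parental DNA repair-proficient DT40 cells per well.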

[3] = qHTS assay for identifying genotoxic compounds that show differential cytotoxicity against isogenic chicken DT40 cell lines with known DNA damage response pathways - Rev3 mutant cell line (AID 743014); also: nearly all actives have a fitted effect of over 55% in size; also: potency is read from the fitted curve at half-maximal effect
[4] = qHTS assay for identifying genotoxic compounds that show differential cytotoxicity against isogenic chicken DT40 cell lines with known DNA damage response pathways - Rad54/Ku70 mutant cell line (AID 743015); also: nearly all actives have a fitted effect of over 60% in size; also: potency is read from the fitted curve at half-maximal effect
[5] = qHTS assay to identify small molecule antagonists of the androgen receptor (AR) signaling pathway - cell viability counter screen (AID 743033; also: nearly all actives have a fitted effect of over 45% in size; also: potency is read from the fitted curve at half-maximal effect)
[6] = qHTS assay to identify small molecule antagonists of the androgen receptor (AR) signaling pathway using the MDA cell line - cell viability counter screen (AID 743041; also: nearly all actives have a fitted effect of over 45% in size; also: potency is read from the fitted curve at half-maximal effect)
Outline: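 In this qHTS counter assay, fluorescence intensity after CellTiter-Fluor addition indicated viability of MDA-kb2 AR-luc cells given compounds and R1881 for 16 h at 37C.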

[7] = qHTS assay to identify small molecule antagonists of the thyroid receptor (TR) signaling pathway - cell viability counter screen (AID 743064); also: nearly all actives have a fitted effect of over 50% in size; also: potency is read from the fitted curve at half-maximal effect
Outline: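 Counter screen for cytotoxicity: compound plus T3 (1 nM final) on GH3.TRE-Luc cells, 23.5 h at 37 °C, then fluorescence viability readout with CellTiter-Fluor.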

[8] = qHTS assay to identify small molecule antagonists of the thyroid receptor (TR) signaling pathway (AID 743065); also: nearly all actives have a fitted effect of over 55% in size; also: potency is read from the fitted curve at half-maximal effect
Outline: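 GH3.TRE-Luc rat pituitary cells carrying two TR response elements driving luciferase were plated for 4 h, given compound plus 1 nM T3 (final), and incubated 23.5 h at 37 C. ONE-Glo luminescence measured reporter inhibition; CellTiter-Fluor fluorescence tracked cytotoxicity.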

[9] = system: thyroid hormone receptor (rat, GH3 cells); assay: qHTS assay to identify small molecule agonists of the thyroid receptor (TR) signaling pathway (AID 743066; calls by dose curve)
[10] = target: Estrogen receptor (Homo sapiens) (UniProt P03372); assay: qHTS assay to identify small molecule antagonists of the estrogen receptor alpha (ER-alpha) signaling pathway (AID 743069; active = well fitted curve in the direction sought with a large enough effect in the signal ratio in the repeat runs, not every such curve was filed as active; inconclusive = weak or mixed curves, or effect the other way; inactive = no such curve, though single readings can be large or run the other way; the % refers to the signal ratio)
Outline: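 A 17beta-estradiol challenge was applied right after compound transfer to ER-alpha-UAS-bla HEK293 cells previously kept in charcoal-stripped serum. Plates stood 18 hr at 37C and 5% CO2; fluorescence was read following 2 hr FRET substrate loading at room temperature.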

[11] = qHTS assay to identify small molecule antagonists of the estrogen receptor alpha (ER-alpha) signaling pathway - cell viability counter screen (AID 743074; calls by dose curve;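 also: HEK293 cells carrying ER-alpha-UAS-bla reporter stimulated with 17beta-estradiol; nearly all actives have a fitted effect of over 45% in size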; also: potency is read from the fitted curve at half-maximal effect)
[12] = target: Estrogen receptor (Homo sapiens) (UniProt P03372); assay: qHTS assay to identify small molecule agonists of the estrogen receptor alpha (ER-alpha) signaling pathway (AID 743075; calls by dose curve;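 also: HEK293 GripTite cells with ER-alpha and UAS-driven beta-lactamase reporter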; also: potency is read from the fitted curve at half-maximal effect)
[13] = target: Estrogen receptor (Homo sapiens) (UniProt P03372); assay: qHTS assay to identify small molecule agonists of the estrogen receptor alpha (ER-alpha) signaling pathway using the BG1 cell line (AID 743079); also: nearly all actives have a fitted effect of over 20% in size
[14] = qHTS assay to identify small molecule antagonists of the estrogen receptor alpha (ER-alpha) signaling pathway using the BG1 cell line (AID 743080; calls by dose curve;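 also: BG1 cells stimulated with 17beta-estradiol alongside compound; nearly all actives have a fitted effect of over 25% in size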; also: potency is read from the fitted curve at half-maximal effect)
Outline: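 BG1Luc4E2, endogenous ER-alpha, 4xERE-luc; 5 d charcoal-stripped FBS, phenol red free; 24 h plating; cpd + 17beta-estradiol 21.5 h, 37 C/5% CO2; CellTiter-Fluor viability 30 min, then ONE-Glo luciferase 30 min RT.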

[15] = qHTS assay to identify small molecule antagonists of the estrogen receptor alpha (ER-alpha) signaling pathway using the BG1 cell line - cell viability counter screen (AID 743081);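 also: compound given together with 17beta-estradiol as the ER stimulus; nearly all actives have a fitted effect of over 45% in size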; also: potency is read from the fitted curve at half-maximal effect
Aromatase (Homo sapiens) = Aromatase (Homo sapiens) (UniProt P11511); assay: qHTS assay to identify aromatase inhibitors (AID 743083); also: nearly all actives have a fitted effect of over 55% in size; also: potency is read from the fitted curve at half-maximal effect
[16] = target: Androgen receptor (Homo sapiens) (UniProt P10275); assay: qHTS assay to identify small molecule antagonists of the androgen receptor (AR) signaling pathway (AID 743035; active = well fitted inhibition curve with a large enough effect in the signal ratio in the repeat runs, not every such curve was filed as active; inconclusive = weak or mixed curves, or effect the other way; inactive = no such curve, though single readings can be large or run the other way; the % refers to the signal ratio; also: potency is read from the fitted curve at half-maximal effect)
Outline: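 Antagonist mode: AR-bla HEK293 cells co-treated with test compounds and agonist R1881 for 16 h at 37C, 5% CO2. Beta-lactamase activity read as FRET fluorescence after 2 h room-temperature substrate loading.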

[17] = target: Androgen receptor (Homo sapiens) (UniProt P10275); assay: qHTS assay to identify small molecule agonists of the androgen receptor (AR) signaling pathway (AID 743036; active = well fitted activation curve with a large enough effect in the signal ratio in the repeat runs, with a control signal flat, not every such curve was filed as active; inconclusive = weak or mixed curves, or effect the other way; inactive = no such curve, though single readings can be large or run the other way; the % refers to the signal ratio)
Outline: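 In this Tox21 qHTS, 2,000 HEK293 AR-bla cells per well were incubated with compounds for 16 h at 37C and 5% CO2. Fluorescence intensity was recorded 2 h after adding LiveBLAzer B/G FRET substrate at room temperature.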

[18] = target: Androgen receptor (Homo sapiens) (UniProt P10275); assay: qHTS assay to identify small molecule agonists of the androgen receptor (AR) signaling pathway using the MDA cell line (AID 743040; also: nearly all actives have a fitted effect of over 20% in size)
Outline: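 Cell-based luciferase reporter: MDA-kb2, MMTV promoter (AR + GR response elements). 16 h compound exposure at 37C; ONE-Glo, 30 min RT, luminescence.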

[19] = target: Androgen receptor (Homo sapiens) (UniProt P10275); assay: qHTS assay to identify small molecule antagonists of the androgen receptor (AR) signaling pathway using the MDA cell line (AID 743042; also: nearly all actives have a fitted effect of over 55% in size; also: potency is read from the fitted curve at half-maximal effect)
Outline: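 MDA-kb2 cells (human breast carcinoma, stably carrying an MMTV-luciferase reporter responsive to AR and GR) were plated at 3,000 cells/well and preincubated 5 hr at 37C, then given compound plus R1881 agonist for 16 h. ONE-Glo luminescence was read.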

Aromatase (Homo sapiens), sequence (P11511 whole entry, looked up): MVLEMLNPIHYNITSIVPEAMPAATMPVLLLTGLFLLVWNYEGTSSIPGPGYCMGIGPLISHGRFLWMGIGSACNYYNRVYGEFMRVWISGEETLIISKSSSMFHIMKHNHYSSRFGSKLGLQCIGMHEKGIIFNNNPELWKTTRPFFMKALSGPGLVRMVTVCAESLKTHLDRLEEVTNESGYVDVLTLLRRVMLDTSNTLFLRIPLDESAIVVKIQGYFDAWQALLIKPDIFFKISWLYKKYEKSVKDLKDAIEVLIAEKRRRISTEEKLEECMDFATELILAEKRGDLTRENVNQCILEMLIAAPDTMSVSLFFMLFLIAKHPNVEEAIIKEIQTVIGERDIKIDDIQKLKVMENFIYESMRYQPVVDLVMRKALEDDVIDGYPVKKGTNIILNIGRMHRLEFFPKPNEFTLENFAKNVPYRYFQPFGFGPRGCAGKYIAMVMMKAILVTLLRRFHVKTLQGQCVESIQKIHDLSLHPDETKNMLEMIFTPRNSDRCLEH
Androgen receptor (Homo sapiens), sequence (P10275 whole entry, looked up): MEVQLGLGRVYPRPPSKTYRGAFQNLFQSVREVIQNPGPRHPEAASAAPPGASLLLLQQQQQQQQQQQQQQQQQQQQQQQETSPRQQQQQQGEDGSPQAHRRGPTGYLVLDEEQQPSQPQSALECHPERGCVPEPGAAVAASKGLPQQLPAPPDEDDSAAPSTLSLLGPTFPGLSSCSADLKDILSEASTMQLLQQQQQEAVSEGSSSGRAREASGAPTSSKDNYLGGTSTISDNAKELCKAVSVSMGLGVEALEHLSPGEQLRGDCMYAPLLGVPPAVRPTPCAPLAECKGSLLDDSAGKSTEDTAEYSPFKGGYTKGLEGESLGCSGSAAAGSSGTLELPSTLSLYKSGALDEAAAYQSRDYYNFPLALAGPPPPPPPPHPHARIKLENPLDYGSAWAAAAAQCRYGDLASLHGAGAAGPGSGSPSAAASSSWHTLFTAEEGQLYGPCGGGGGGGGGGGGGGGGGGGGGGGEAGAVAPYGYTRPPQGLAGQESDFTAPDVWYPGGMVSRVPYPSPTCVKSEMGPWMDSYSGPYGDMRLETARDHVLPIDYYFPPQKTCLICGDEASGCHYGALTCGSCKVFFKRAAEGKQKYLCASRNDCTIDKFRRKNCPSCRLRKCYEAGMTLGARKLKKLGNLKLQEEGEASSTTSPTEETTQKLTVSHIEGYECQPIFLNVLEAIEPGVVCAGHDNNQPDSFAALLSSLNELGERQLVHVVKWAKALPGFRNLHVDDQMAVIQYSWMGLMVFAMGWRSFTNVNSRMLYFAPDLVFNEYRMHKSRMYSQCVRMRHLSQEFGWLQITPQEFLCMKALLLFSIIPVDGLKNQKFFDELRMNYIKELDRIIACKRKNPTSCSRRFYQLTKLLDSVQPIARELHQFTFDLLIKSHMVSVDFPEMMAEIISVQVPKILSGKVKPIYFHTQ
Estrogen receptor (Homo sapiens), sequence (P03372 whole entry, looked up): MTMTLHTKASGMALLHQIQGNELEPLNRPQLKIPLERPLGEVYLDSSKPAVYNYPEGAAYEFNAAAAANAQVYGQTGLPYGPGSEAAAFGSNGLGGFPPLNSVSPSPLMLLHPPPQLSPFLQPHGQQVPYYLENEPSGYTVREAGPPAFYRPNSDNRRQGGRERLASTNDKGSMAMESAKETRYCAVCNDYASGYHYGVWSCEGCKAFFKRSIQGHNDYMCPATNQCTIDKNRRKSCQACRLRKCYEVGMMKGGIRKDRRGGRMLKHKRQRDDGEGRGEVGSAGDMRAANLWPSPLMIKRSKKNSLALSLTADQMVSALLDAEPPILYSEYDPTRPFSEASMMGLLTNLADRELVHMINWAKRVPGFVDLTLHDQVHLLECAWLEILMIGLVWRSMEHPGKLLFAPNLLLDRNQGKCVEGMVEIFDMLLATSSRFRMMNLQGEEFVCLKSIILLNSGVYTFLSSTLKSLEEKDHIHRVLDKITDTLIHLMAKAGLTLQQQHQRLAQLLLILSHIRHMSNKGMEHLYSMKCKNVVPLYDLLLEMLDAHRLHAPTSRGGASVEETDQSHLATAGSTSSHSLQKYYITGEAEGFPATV

SMILES	Potency [1]	Potency [2]	Potency [3]	Potency [4]	Potency [5]	Potency [6]	Potency [7]	Potency [8]	outcome [9]	Potency [10]	Potency [11]	Potency [12]	Potency [13]	Potency [14]	Potency [15]	Potency (Aromatase (Homo sapiens))	Potency [16]	Potency [17]	outcome [18]	Potency [19]
C=Cc1cccc(C)c1	inactive	inactive	inactive	inactive	inactive	inactive	inactive	inactive	inactive	inactive	inactive	inactive	inactive	inactive	inactive	inactive				
CC(CO)Oc1ccccc1 (stereo unspecified)	inactive	inactive	inactive	inactive	inactive		inactive	inactive	inactive		inactive	inactive	inactive	inactive	inactive	inactive	inactive	inactive	inactive	inactive
CC(=O)CC(=O)Nc1ccc(S(=O)(=O)O)cc1	inactive	inactive	inactive	inactive	inactive	inactive	inactive	inactive	inactive	inactive	inactive	inactive	inactive	inactive	inactive	inactive				
CCC(=O)OC(=O)CC	inactive	inactive	inactive	inactive	inactive	inactive	inactive	inactive	inactive		inactive	inactive	inactive	inactive	inactive	inactive				
Oc1c(I)cc(Cl)c2cccnc12	inactive	18.8 µM (active) and 15.3 µM (active)	11.9 µM (active) and 15.3 µM (active)	16.8 µM (active) and 19.3 µM (active)	inactive and 17.3 µM (active)	inactive	inactive		inactive						inactive	inactive and 27.3 µM (active)	inactive	inactive	inactive	inactive
OC[C@@H](O)[C@@H](O)CO	inactive	inactive	inactive	inactive	inactive	inactive	inactive	inactive	inactive		inactive	inactive	inactive	inactive	inactive	inactive				
Cc1ccc(C)cc1	inactive	inactive	inactive	inactive	inactive		inactive	inactive	inactive	inactive	inactive	inactive	inactive	inactive	inactive		inactive	inactive	inactive	inactive
O=C(O)c1cccc(C(F)(F)F)c1	inactive	inactive	inactive	inactive	inactive	inactive	inactive	inactive	inactive	inactive	inactive	inactive	inactive	inactive	inactive	inactive				
Clc1sc(Cl)c(Cl)c1Cl	inactive	inactive	inactive	inactive	inactive	inactive	inactive				inactive	inactive	inactive	inactive	inactive	inactive	inactive	inactive	inactive	inactive
CCCCCCCC/C=C\CCCCCCCCN	inactive	inactive	inactive	inactive	inactive	inactive	inactive	inactive	inactive	inactive	inactive	inactive	inactive	inactive	inactive	inactive				
O=C(O)c1cc(=O)c2ccccc2o1	inactive	inactive	inactive	inactive	inactive	inactive	inactive	inactive	inactive		inactive	inactive	inactive	inactive	inactive	inactive				
CN(C)c1ccc(C(=C2C=CC(=[N+](C)C)C=C2)c2ccc(N(C)C)cc2)cc1	6.01 µM (active) and 3.45 µM (active) and 9.77 µM (active)	335 nM (active) and 542 nM (active) and 193 nM (active)	473 nM (active) and 483 nM (active) and 243 nM (active)	422 nM (active) and 483 nM (active) and 193 nM (active)	1.69 µM (active) and 1.37 µM (active) and 347 nM (active)	3.35 µM (active) and 7.66 µM (active) and 4.33 µM (active)	1.88 µM (active) and 859 nM (active) and 8.63 µM (active)				10.7 µM (active) and 8.67 µM (active) and 24.5 µM (active)	3.07 µM [inconclusive] (active)		2.42 µM (active) and 3.86 µM (active)	13.3 µM (active) and 12.1 µM (active) and 24.3 µM (active)	2.98 µM (active) and 608 nM (active) and 864 nM (active)	0.347 µM (active)		inactive	2.37 µM (active) and 859 nM (active) and 864 nM (active)
Cc1ccc(O)c(O)c1	53.4 µM (active)	16.7 µM (active)	13.3 µM (active)	21.1 µM (active)	inactive	inactive	29.8 µM (active)	26.5 µM (active)	inactive		inactive	53.4 µM [inconclusive] (active)	inactive	inactive		66.6 µM (active)				
C=CC(C)(CCC=C(C)C)OC=O (stereo unspecified)	inactive	inactive	24.3 µM (active)	54.5 µM (active)	inactive	inactive	inactive	inactive	inactive	inactive	inactive	inactive	inactive	inactive	inactive	inactive				
